Reference: PubChem BioAssay AID588676 (Johns Hopkins Ion Channel Center, 2011)
Out of some 310,000 compounds screened, about 3,900 (1.3%) were called active.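 How the source made its calls: active means calcium-response B-score plate-corrected more than 3 library SD below zero, starting fluorescence within 5 deviations, no agonist response on first addition; inactive means the rest.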 The list comes from a sample in which actives are over-represented; it also holds similar structures and randomly drawn compounds.

molecular target: Mas-related G-protein coupled receptor member X1 (Homo sapiens) (UniProt Q96LB2); test: blockade of BAM8-22-evoked MrgX1 calcium response – HEK293 cells, Fluo-4 calcium flux, primary screen (AID 588676); details: Fluo-4, BAM8-22 antagonism, at 10 µM; stronger effect = lower value;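 on B-score: peak minus trough fluorescence over baseline after final BAM8-22 challenge near maximal dose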
Sequence (Q96LB2 whole entry, looked up): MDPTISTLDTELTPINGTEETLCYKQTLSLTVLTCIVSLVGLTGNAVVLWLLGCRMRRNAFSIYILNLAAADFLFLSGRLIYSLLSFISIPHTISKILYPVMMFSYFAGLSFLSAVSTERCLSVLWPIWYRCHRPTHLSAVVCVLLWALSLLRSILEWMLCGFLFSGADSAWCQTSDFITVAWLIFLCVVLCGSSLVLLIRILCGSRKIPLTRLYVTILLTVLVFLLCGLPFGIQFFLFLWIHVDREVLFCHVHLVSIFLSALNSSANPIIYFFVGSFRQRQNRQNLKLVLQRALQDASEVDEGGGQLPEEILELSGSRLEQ

B-score, active:
COc1ccc(-n2c(SCC(=O)NCc3ccco3)nnc2-c2c[nH]c3ccccc23)cc1 -6.52, CCS(=O)(=O)c1ccc2c(c1)N(S(=O)(=O)c1ccccc1)CC(C(=O)O)O2 (configuration not stated) -4.74, Cc1ccccc1OCC(=O)NNC(=O)c1cc(S(=O)(=O)N(C)C)ccc1N1CCCC1 -7.66, COc1ccc(C(=O)NC2CCCc3c2cnn3-c2cccc(C)c2C)c(OC)n1 (configuration not stated) -8.89, CCOC(=O)Nc1ccc2c(c1)N(C(=O)CCN1CCN(CCO)CC1)c1ccccc1CC2 -9.01, CCOC(=O)Cc1csc(SCc2cc(=O)oc3cc(O)ccc23)n1 -5.51, O=[N+]([O-])c1cc(Cl)cc(/C=N/NC(=S)Nc2cc(S(=O)(=O)N3CCOCC3)ccc2Cl)c1O -7.04, CCOc1ccc(NC(=O)COc2ccc(C(=O)N3CCC(C(N)=O)CC3)cc2OC)cc1 -8.23, CN(C)CCNC(=O)Cc1ccc([N+](=O)[O-])cc1 -6.37, O=S(=O)(c1ccc2ccccc2c1)N1CCN(S(=O)(=O)N2CCOCC2)CC1 -11.5, CN(C)c1ccc(-n2cccc2/C=C2/SC(=Nc3ccc(F)cc3)NC2=O)cc1 -5.31, CCOc1cc(-c2conc2N)cc(OCC)c1OCC -6.9, CC(=O)N(C1=C(Cl)C(=O)c2ccccc2C1=O)c1ccc(C(=O)O)cc1 -18.7, O=[N+]([O-])c1ccc2c(c1)Nc1nc3ccccc3nc1N2 -4.67, COc1cc(/C=C2/SC(=S)N(Cc3ccccc3)C2=O)cc(OC)c1O -7.51, COc1cc(CCC(=O)Nc2ccncc2Cl)cc(OC)c1OC -6.22, Cc1ccc(CS(=O)(=O)c2ncc(Cl)c(C(=O)Nc3nnc(C)s3)n2)cc1 -6.02, COC1=CCC2([N+](=O)[O-])CN(CC(=O)O)CC1([N+](=O)[O-])C2 (configuration not stated) -5.87, Cc1nc(N2CCN(c3ccccn3)CC2)c2c(C)c(C(=O)Nc3ccc(F)c(Cl)c3)sc2n1 -5.65, O=[N+]([O-])c1cc(S(=O)(=O)CCCN2CCOCC2)ccc1F -6.04, O=C(C1CCN(S(=O)(=O)c2cnc[nH]2)CC1)N1CCN(Cc2ccc3c(c2)OCO3)CC1 -6, Cc1ccc(NC(=O)c2nc[nH]c2C(=O)N[C@@H](CCCCNC(=O)OC(C)(C)C)C(=O)OC(C)(C)C)cc1 -9.54

B-score, inactive:
CC(=O)c1cc(-c2ccccc2)n(CCC(=O)NC2CCCCCC2)c1C, CCOCCCN1C(=O)C2C(C(=O)Nc3ccc(OCC)cc3)C3C=CC2(O3)C1C(=O)NC1CCCCC1 (configuration not stated), CN(C)CCc1c[nH]c2ccc(Cn3cncn3)cc12, CCc1nnc(NC(=O)CCC(=O)N2CCN(c3cc(C)ccc3C)CC2)s1, O=C(c1ccccc1)N1CCN(c2ccc([N+](=O)[O-])c(NCc3ccco3)c2)CC1, Nc1nc(-c2sc3nc4c(cc3c2N)CCCC4)nc(N2CCOCC2)n1, O=C(CSc1ncccn1)NCCc1ccccc1, CCCCn1c(=S)[nH]c2ccccc2c1=O, CCCN1C2CCCC1CC(NC(=O)NC13CC4CC(CC(C4)C1)C3)C2 (configuration not stated), COCCCNCC(=O)Nc1sc(C)c(C)c1C(=O)OC, CCOc1cc(/C=N/NC(=O)c2cc(-c3ccccc3)nc3ccccc23)ccc1O, O=C(N/N=C/c1cc(Cl)cc([N+](=O)[O-])c1O)C(O)(c1ccccc1)c1ccccc1, Cc1cccc(NC(=O)c2nc(S(=O)(=O)Cc3ccccc3)ncc2Cl)c1, CCn1cc(C(=O)NCCCN2CCCCCC2)c(=O)c2cc(S(=O)(=O)N3CCc4ccccc4C3)ccc21, CSCC[C@H](NC(=O)N1CCn2c1nc1ccccc12)C(=O)NCc1ccc2c(c1)OCO2, Cc1ccc2c(CSc3nncs3)cc(=O)oc2c1, Cc1ccc(C(=O)COC(=O)CCN2C(=O)C3C4CCC(C4)C3C2=O)cc1C (configuration not stated), Cc1cccc(-[n+]2c(-c3cccc(Br)c3)[nH]c3nc4ccccc4nc32)c1, CCc1cc2c(NC(Cc3ccccc3)C(=O)O)ncnc2s1 (configuration not stated), CCOc1ccccc1OCC(=O)Nc1ccccc1C(=O)NC1CC1, CCOC(=O)c1c(NC(=O)CCC(=O)NCc2ccco2)sc2c1CCCC2, COc1ccc(Br)cc1/C=N/n1c(C)nnc1C, CCCNC(=O)CSc1nc(Cc2ccccc2)nc2ccccc12, CCc1ccc2c(c1)C1(NN=C(c3ccccc3)S1)C(=O)N2 (configuration not stated), CC(=O)c1cccc(NC(=S)N2CCCC2)c1, [O-][n+]1onc2c1CCc1[nH]c(-c3ccccc3)nc1-2, CCOC(=O)c1c(C)nc(-c2ccccc2)nc1NC(=O)C(C)C, Cc1ccc(/C=N/NC(=S)Nc2cccc(S(=O)(=O)N(C)C)c2)o1, O=C(O)c1ccc(N/N=C/c2ccc3ncccc3c2)cc1, COc1ccc(S(=O)(=O)N2CCCC2)c(C)c1C, O=C(CN1CCCC1)N1CCN(c2ccccc2)CC1, COc1cc(NC(=O)CN(C)S(=O)(=O)c2ccc3nc(C)sc3c2)cc(OC)c1, CCN(C(=O)CSc1nnnn1-c1ccccc1OC)C1CCS(=O)(=O)C1 (configuration not stated), O=C(CSc1nnnn1-c1ccc(O)cc1)N1N=C(c2ccc3ccccc3c2)CC1c1ccccc1 (configuration not stated), O=C(NC(C(=O)NCCN1CCOCC1)C12CC3CC(CC(C3)C1)C2)C1CCCCC1 (configuration not stated), COC(=O)c1ccc(NC(=O)CSc2nc(N)c(NC(=O)c3ccc(Br)o3)c(=O)[nH]2)cc1, CCOc1ccc2nc(NC(=O)c3cc([N+](=O)[O-])ccc3N3CCOCC3)sc2c1, O=C(Nc1cccc(-c2nc3ccccc3[nH]2)c1)c1ccc(C(=O)Nc2cccc(-c3nc4ccccc4[nH]3)c2)cc1, Cc1cccc(NC(=O)Cn2c(=O)n(Cc3ccccc3)c(=O)c3c(C)c(C)sc32)c1, Oc1ccccc1C=NC1CCCCC1N=Cc1ccccc1O (configuration not stated), CCCn1nc2cc(C(=O)NCc3ccccc3)ccc2c1OCC, O=C(CN(C(=O)c1csnn1)c1cccc(F)c1)NCc1ccc(F)cc1, CC(=O)c1c(C)[nH]c(C(=O)CN2C(=O)NC(C)(C)C2=O)c1C, CC(=O)c1c(C)[nH]c(=S)c(C#N)c1-c1ccc(F)cc1, Nc1cccc(S(=O)(=O)Nc2ccc(SC(F)F)cc2)c1, O=C(NCC(=O)N1CCN(c2ncc(C(F)(F)F)cc2Cl)CC1)c1ccc(Br)o1, COc1ccc(NC(C(=O)Nc2cccc(C(C)=O)c2)c2ccccc2)cc1 (configuration not stated), CC(=O)Nc1cccc(Oc2cc(C#N)c(C#N)cc2N2CCOCC2)c1, CCc1cc2c(NC3CCCC3)ncnc2s1, COc1ccc(-c2cc(C(F)(F)F)nc(S(C)(=O)=O)n2)cc1OC, CN(C)c1ccc(C(CC(=O)O)C(=O)O)cc1 (configuration not stated), CCc1cc2cc(OC)ccc2nc1SCC(=O)Nc1cc(OC)c(OC)cc1C(=O)O, O=C(c1ccc(Oc2ccc(Cl)cc2)c([N+](=O)[O-])c1)N1CCCC1, Cc1nnc(CN(C)Cc2cn[nH]c2-c2ccc(-c3ccccc3)cc2)o1, Cc1ccc(Cl)c(OCC(=O)N(C)CC(=O)Nc2ccc(N3CCOCC3)cc2)c1, CCOc1ccccc1C1CC(c2ccccc2)Nc2nc(N)nn21 (configuration not stated), COc1ccc(OCCCC(=O)OC(C)C(=O)Nc2ccccc2[N+](=O)[O-])cc1 (configuration not stated), CCOc1ccc(CCNC(=O)C2CCN(c3ccc(N4CCOCC4)nn3)CC2)cc1OCC, Cc1cc2nc(-c3ccc(NC(=O)c4cccnc4)cc3)oc2cc1C, CCc1ccc(Nc2n[n+](-c3ccccc3)c(-c3cccc(Cl)c3Cl)s2)cc1, Cc1ccc(NC(=O)Nc2cccnc2)cc1, O=C(CSc1nnc(-c2c[nH]c3ccccc23)n1-c1ccc(F)cc1)NCc1ccco1, Cc1ccc([C@@H]2CC=C(C(=O)O)[C@H](c3cccc(Cl)c3)N2S(=O)(=O)c2ccc(C)cc2)cc1, COC(=O)c1cccc(C(=O)N2CCCC(Nc3ccc4c(c3)OCCO4)C2)c1 (configuration not stated), COc1cc(CC(=O)N2CCC(n3nccc3NC(=O)C3CC3)CC2)cc(OC)c1OC, O=C(COC(=O)c1cnccn1)Nc1cccc2ccccc12, COc1cc(OC)cc(C(=O)NCCCn2ccnc2)c1, O=S(=O)(c1ccc(F)cc1)N1CCN(C(=S)NC2CCCC2)CC1, O=C(Nc1cc(S(=O)(=O)N2CCOCC2)ccc1Cl)c1cc(=O)c2ccccc2o1, NC1=NC(=O)C2(COC(c3ccccc3Cl)OC2)S1 (configuration not stated), Cc1ccc(OCCCn2c(=O)oc3ccccc32)cc1, CC(=O)Nc1ccc(NC(=O)COc2ccc(S(=O)(=O)NC(C)c3ccccc3)cc2)cc1 (configuration not stated), O=C(Cc1ccccc1)Nc1cccc(NC(=O)c2ccccc2)c1, O=C(Nc1ncccc1O)c1ccc(S(=O)(=O)N2CCCC2)cc1, FC(F)(F)c1cccc(-c2cc3ccccc3nc2N2CCCC2)c1, CCN(CC(=O)Nc1cc(Cl)ccc1C)C(=O)Cn1c(=O)cnc2ccccc21, Cc1ccc2cc3cc(C(=O)N4CCCCCC4)oc3nc2c1, Cc1ccc(NC(=O)/C(=C/c2ccc([N+](=O)[O-])cc2)NC(=O)c2ccccc2)cc1, O=C(c1cc(-c2ccccc2O)on1)N1CCCC1, CCS(=O)(=O)N1Cc2ccccc2CC1C(=O)Nc1nc2ccc(F)cc2s1 (configuration not stated), O=C1CSC(=S)N1c1ccc(Cl)c(Cl)c1, O=[N+]([O-])c1ccc2nc(-c3ccccn3)[nH]c2c1, CN(CC(=O)NCCN1CCOCC1)S(=O)(=O)c1ccc(F)cc1, COc1ccc(C(=O)Cc2cnn(-c3ccccc3)c2)c(O)c1, CCOc1ccc(-n2cnc3c(=O)[nH]c(N)nc32)cc1
